Source: PubChem BioAssay
HT1080 IDH1KD tx: qHTS for induction of synthetic lethality in tumor cells producing 2HG: qHTS for the HT-1080-IDH1KD cell line | AID 686971, 2013 | 360,000 compounds, 2% hits | Potency, µM (titrated, usually from 46.1 µM), for inactives: at the top dose activity, negative = toxicity, usual class: cytotoxic | HT-1080 IDH1 knockdown viability, ATP luminescence, 48 h;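 further: potency means the concentration at half of the fitted maximal effect; 0% = DMSO wells and -100% = cell-free medium wells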
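After a 2 h attachment period, IDH1KD HT-1080 cells took pin-transferred compound for 48 h at 37 °C; ATP-based luminescence after 10 min room-temperature reagent incubation reported viability.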
DT40 TDP1 CPT: qHTS for Inhibitors of human tyrosyl-DNA phosphodiesterase 1 (TDP1): qHTS in cells in presence of CPT. Potency, µM (highest dose often 46.2 µM), for inactives: top-dose activity change, negative = growth inhibition, most hits filed as inhibitors. 420,000 compounds, 12% hits. AID 686979, 2013. chicken DT40 Tdp1-/-;hTDP1 cells + 20 nM CPT, ATP luminescence, 48 h; further: potency means the concentration at half of the fitted maximal effect; nearly all actives have a fitted effect of over 55% in size
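Chicken DT40 Tdp1-/- cells stably complemented with human TDP1 were seeded at 400 cells/well in medium containing 20 nM camptothecin, exposed to pin-transferred compounds, and grown at 37 °C for at least 48 hr. Viability was read as ATP luminescence.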
HT1080NT lethal: qHTS for induction of synthetic lethality in tumor cells producing 2HG: qHTS for the HT-1080-NT fibrosarcoma cell line; Potency, µM (series often up to 46.1 µM), for the others: top-dose activity, negative = less viability, most hits filed as cytotoxic; 360,000 compounds, 1.6% hits; HT-1080-NT fibrosarcoma viability, CellTiter-Glo ATP luminescence, 48 h;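 further: NT is the 2HG producing partner of a matched IDH1 knockdown line; potency means the concentration at half of the fitted maximal effect; 0% = DMSO-treated cells and -100% = media-only wells without cells; nearly all actives have a fitted effect of over 55% in size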
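Fibrosarcoma NT cells, 750 per well in 5% FBS RPMI, were exposed to compound for 48 hours. Viability: CellTiter-Glo luminescence.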
IL-1B inflam inh: qHTS for Inhibitors of Inflammasome Signaling: IL-1-beta AlphaLISA Primary Screen; THP-1 LPS/ATP IL-1B secretion, AlphaLISA, 16 h; stronger effect = lower value; activity change, % at 57.5 µM; 360,000 compounds, 4.7% hits; in the data active means activity change below about -50%; inconclusive means mostly about -30% to -49%
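THP-1 cells pretreated 1 hr with compounds (up to 57.5 uM final), then stimulated with LPS (250 ng/mL final) plus ATP (1.25 mM final); secreted IL-1B measured by AlphaLISA after 16 hr, decreased signal indicating inhibition.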
TDP1 cell noCPT: qHTS for Inhibitors of human tyrosyl-DNA phosphodiesterase 1 (TDP1): qHTS in cells in absence of CPT; DT40 Tdp1-/- hTDP1 cells, no CPT, ATP luminescence, 48 h; Potency, µM (titrated, usually from 46.2 µM), inactives show at the top dose activity change, negative = growth inhibition, hits mostly inhibitors; 420,000 compounds, 15% hits; further: potency means the concentration at half of the fitted maximal effect; nearly all actives have a fitted effect of over 55% in size
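Camptothecin absent (DMSO only). Human TDP1-complemented DT40 knockout cells, 400 cells/well, 37 °C for minimum 48 hr; ATP measured via CellTiter-Glo, 30 min dark incubation, luminescence.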
Active calls of the source: *; ? = inconclusive; . = no result shown; [ ] = dose if it differs, or a comment. In the library only some 19% were active in any assay of this set; here they are far more common. Unless noted, the call rests on the fitted dose curve; in most records, active means well fitted curve in the direction sought with a large enough effect; inconclusive means small, poorly fitted or top-dose-only effect, or another doubt; inactive means no such curve, though single readings can be large; an effect the other way counts as inactive or inconclusive. Unless noted, on the % scale 0 is the no-effect control and ±100 the full control effect.

SMILES | HT1080 IDH1KD tx | DT40 TDP1 CPT | HT1080NT lethal | IL-1B inflam inh | TDP1 cell noCPT
O=C(Nc1ccc(NC(=O)c2ccco2)cc1)c1ccco1 | -6% | -1% | -3% | -13 | 4%
O=C(NCc1cccs1)c1ccc2c(c1)N(Cc1ccccc1Cl)C(=O)c1ccccc1S2 | . | -15% | . | . | -25%
Cc1ccc2ncnc(Oc3ncccc3[N+](=O)[O-])c2c1 | -6% | 5.8µM* | -5% | 0 | 6.5µM*
COc1ccc(C(=O)COC(=O)CCN2C(=O)C3CC=CCC3C2=O)c(OC)c1 (configuration not stated) | 1% | -2% | 1% | 4 | -11%
CCN(c1ccccc1)S(=O)(=O)c1ccc(C(=O)Nc2cc(C)ccn2)cc1 | 8% | 16µM* | 11% | -10 | 18µM*
Cc1c(Cl)cccc1NC(=S)N1CCCCCC1 | 0% | ? | -9% | 1 | 18µM*
Cc1onc(-c2c(F)cccc2Cl)c1C(=O)Nc1ccccc1N1CCOCC1 | -13% | ? | -11% | -17 | 23µM*
O=C(CN1CCN(Cc2ccccc2)CC1)N/N=C/c1ccc(Br)s1 | ? | ? | ? | -19 | ?
CC[C@@]1(C(=O)OC)N[C@H](CN(C)C(=O)Nc2ccc(C)cc2)[C@@H]2C(=O)N(Cc3ccccc3)C(=O)[C@@H]21 | -5% | 29µM* | -4% | -7 | ?
O=C(/C=C/c1cn(CC(O)CN2CCCCC2)c2ccccc12)c1cccs1 (configuration not stated) | ? | ? | ? | -68* | 16µM*
CCOC(=O)C1=C(c2ccccc2)N=c2s/c(=C\c3ccco3)c(=O)n2C1c1cccs1 (configuration not stated) | 4% | ? | 8% | -23 | ?
CCC(CC)C(=O)N(C)c1c(C)nc2c(OCCOc3ccc(F)cc3)cccn12 | ? | 21µM* | -28% | -15 | 18µM*
CCc1ccc2[nH]c(=O)c(CN(Cc3ccccc3OC)C(=O)Nc3ccccc3OC)cc2c1 | -16% | 18µM* | 1%[9.24 µM] | -60* | 23µM*
CCCCCC(=O)N1C[C@H](n2cc(COC(=O)c3ccccc3)nn2)[C@@H](O)C[C@@H]1c1ccc(OC)cc1 | -18% | 21µM* | ? | -4 | ?
COc1ccc(CC(N)c2csc(Nc3nccc(C(F)(F)F)n3)n2)cc1 (configuration not stated) | ? | ? | ? | -56* | ?
CC1c2cc3c(cc2CCN1C(=O)c1cccc(F)c1)OCCCO3 (configuration not stated) | ? | 21µM* | ? | -14 | ?
O=C(NCC(c1ccco1)N1CCCCC1)c1ccc(OCc2ccccc2)cc1 (configuration not stated) | 24% | -6% | 14% | 14 | -12%
CCCOC(=O)C1=C(C)NC(=O)NC1c1cccc2ccccc12 (configuration not stated) | 0% | ? | 0% | 1 | ?
C=CCn1c(SCC(=O)c2cccs2)nc2sc(C)cc2c1=O | ? | ? | -18% | -23 | 21µM*
O=C1N/C(=N\N=C\c2cccs2)SC1Cc1cccc(Cl)c1 (configuration not stated) | ? | 12µM* | ? | 15 | 10µM*
Cc1ccc2[nH]c3c(=O)n(Cc4ccncc4)cnc3c2c1 | -10% | 6% | -6% | -7 | -11%
IC(I)I | . | 10% | . | . | ?
Cc1cccc(COC(=O)C(Cc2ccccc2)NC(N)=O)c1 (configuration not stated) | 0% | ? | -1% | -1 | ?
COc1ccc(N2CCN(C(=O)CCC(=O)N3CC(C)Oc4ccccc43)CC2)cc1 (configuration not stated) | 2% | ? | -15% | -15 | ?
O=C(c1cccs1)N1CCC(c2nc3c(nnn3Cc3c(Cl)cccc3Cl)c(=O)[nH]2)CC1 | 0% | -22% | ? | 39 | ?
SMILES | HT1080 IDH1KD tx | DT40 TDP1 CPT | HT1080NT lethal | IL-1B inflam inh | TDP1 cell noCPT
Cc1cccc(N2CCN(C(=O)c3cn(CC(C)C)c(=O)c4c3c3ccccc3n4C)CC2)c1C | . | 8.2µM* | . | . | 5.2µM*
CCOC(=O)c1nc(Nc2ccc(Nc3ccccc3)cc2)c2ccccc2n1 | ? | 13µM* | -29% | -65* | 7.3µM*
CCOc1cc(NC(=O)c2ccco2)c(OCC)cc1NC(=O)c1ccco1 | 20% | -20% | 32% | 17 | 2.9µM*
OC[C@@H]1CN(Cc2ccco2)C[C@H](n2cnc3c(Nc4ccccc4)ncnc32)O1 | 0% | ? | 28% | 1 | -21%
CCOC(=O)Cc1csc(NC(=O)c2ccc(S(=O)(=O)N3CCOCC3)cc2)n1 | -12% | -20% | -2% | ? | ?
COC(=O)c1ccc(NC(=O)c2c(NCc3ccc(OC)c(OC)c3)sc3c2CCCC3)cc1 | . | 2.9µM* | . | . | 5.2µM*
CCN(CC(=O)Nc1ccc2c(c1)OCCO2)C(=O)/C=C/c1ccc(F)cc1 | 0% | -4% | 18% | -1 | 6%
COc1cc(OC)c(NS(=O)(=O)c2cc(Br)cnc2N)cc1Cl | -21% | -12% | -13% | 22 | -2%
O=C(CC1(O)C(=O)Nc2cc(Cl)cc(Cl)c21)c1ccccc1O (configuration not stated) | ? | ? | ? | -80* | ?
CCc1c(C(=O)N2CCCN(C)CC2)csc1C | 10% | 9% | 1% | 10 | 20%
O=C(Nc1cccc(Cl)c1)N(CCN1CCOCC1)Cc1ccccc1F | -3% | -30% | -4% | ? | -6%
CCN(CCNC(=O)Nc1ccc(Cl)cc1)c1ccccc1 | ? | ? | ? | -6 | ?
Cc1cc(=O)[nH]c(SCC(=O)C23CC4CC(CC(C4)C2)C3)c1C#N | ? | 8.2µM* | ? | ? | 18µM*
Cc1c(NC(=O)c2cc(-c3ccc(F)cc3)on2)c(=O)n(-c2ccccc2)n1C | 13% | 4% | 5% | 12 | ?
COc1cc(-c2noc(C)c2C#Cc2ccc(N)cc2)cc(OC)c1OC | 0.65µM* | 0.82µM* | 0.82µM* | 69 | 0.52µM*
CCOC(=O)Cc1csc(NC(=O)Cc2ccc(C)cc2)n1 | 13% | -5% | 9% | 4 | -19%
CCOc1ccccc1CNC(=O)c1cnc2sc(N3CCC(C)CC3)nn2c1=O | . | -19% | . | . | -11%
CC(Oc1ccccc1)C(=O)N1CCN(S(=O)(=O)c2ccc(OC(F)(F)F)cc2)CC1 (configuration not stated) | 5% | 18µM* | 2% | 6 | ?
CC/C(=N\NC(=O)CNC(=O)/C=C/c1ccc(OC)cc1)c1ccccc1 | 7% | -2% | -13% | 3 | -13%
